Shown are actives, neighbours in structure and some others; about 3.6% of the full set was active somewhere.
D1 PAM: potentiators of human D1 dopamine receptor; AID 504651; P21728; potentiation, % at 10 µM; HEK293 TREx D1 cells, calcium flux, dopamine EC20 potentiation; 360,000 tested, 0.036% active; in the data active means potentiation above about 30%; further: 0% is about no effect
Target sequence (P21728 whole entry, looked up): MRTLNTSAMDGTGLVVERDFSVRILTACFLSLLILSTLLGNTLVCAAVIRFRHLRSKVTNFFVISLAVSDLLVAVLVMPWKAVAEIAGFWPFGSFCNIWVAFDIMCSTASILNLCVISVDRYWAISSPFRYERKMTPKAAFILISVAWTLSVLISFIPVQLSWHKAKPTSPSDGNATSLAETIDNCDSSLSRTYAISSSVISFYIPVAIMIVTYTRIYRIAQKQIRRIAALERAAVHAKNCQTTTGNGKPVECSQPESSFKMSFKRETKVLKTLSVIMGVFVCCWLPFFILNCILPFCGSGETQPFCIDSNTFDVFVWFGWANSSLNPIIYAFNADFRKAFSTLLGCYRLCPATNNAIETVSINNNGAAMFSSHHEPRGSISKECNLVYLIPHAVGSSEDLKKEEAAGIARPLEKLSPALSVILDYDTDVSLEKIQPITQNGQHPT
D1 ag: human D1 receptor agonism | activation, % at 2 µM | AID 504660 | 360,000 tested, 1% active | HEK293 T-REx D1 cells, calcium flux, agonist mode; further: 0% is about no effect
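Inducible HEK293 T-REx D1 cells, force-coupled to calcium signalling, were plated at 4000 cells/well with tetracycline and held overnight at 30 C. After no-wash calcium dye loading, compound-evoked calcium rise over 180 s flagged agonists.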
TRHR ag: TRH receptor (human) agonism | P34981 | TRHR cells, calcium flux fluo-8, FDSS agonist mode | activation, % at 2 µM | 360,000 tested, 0.18% active | AID 493084; further: 0% is about no effect
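TRHR-expressing cells loaded with fluo-8 calcium dye; 23 nL library compound pin-transferred, kinetic FDSS fluorescence (Ex 480/Em 530) recorded about 180 s for agonist-induced calcium release, before a 10 nM TRH EC20 addition for potentiator mode.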
D1 antag: human D1 dopamine receptor antagonism. HEK293 TREx D1 cells, calcium flux, dopamine EC80; stronger effect = lower value. activity change, negative = inhibition, % at 10 µM. 360,000 tested, 3.2% active. AID 504652; in the data active means activity change below about -30%; further: on the % scale 0 is the no-effect control and ±100 the full control effect
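Using tetracycline-induced force-coupled D1 Hek293 cells and a calcium dye, signals were followed for 180 s after compound, then for 180 s after EC80 dopamine, to detect inhibitors.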
TRHR enhancer: allosterically enhances the human TRH receptor; P34981; TRHR cells, fluo-8 calcium fluorescence, EC20 TRH enhancement; enhancement, % at 2 µM; AID 493056; 360,000 tested, 0.66% active; in the data active means enhancement above about 30%; further: 0% is about no effect
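TRHR-expressing cells loaded with fluo-8 calcium dye were read kinetically (ex 480/em 530) during compound addition, then stimulated with an EC20 of TRH (10 nM final). Enhancement of the Gq-mediated intracellular calcium response was scored.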
LDHA block: LDHA (human) enzyme inhibition. purified LDHA, NADH/diaphorase-resazurin fluorescence; stronger effect = lower value. activity change, % (values are at about 110 or 230 µM). 480,000 tested, 0.15% active. AID 1347041; in the data active means activity change below about -30%;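 further: plate controls were DMSO wells for no effect and wells without enzyme for full effect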
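Human LDH5 (2 nM) was incubated with 0.06 mM NADH and 0.2 mM pyruvate for 5 min at room temperature in Tris pH 7.4. Remaining NADH was coupled through diaphorase/resazurin, and resorufin fluorescence was read at 0 and 20 min.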
An asterisk follows results filed as active. Unless noted, no stated cut-off is given here; in the data, active means activation above about 30%; inactive means the rest.

`Cc1ccc2oc(=O)c(S(=O)(=O)c3ccc(F)cc3)cc2c1` gave D1 PAM 0.3, D1 ag 2.1, TRHR ag -0.6, D1 antag -1.4, TRHR enhancer -5.1 and LDHA block -2.5.
For Cc1ccc(S(=O)(=O)N2CCN(C(=O)CSc3ccc(Cl)cc3)CC2)cc1 the results were D1 PAM -4.5, D1 ag 1.0, TRHR ag 0.3, D1 antag -17.0, TRHR enhancer -1.4 and LDHA block -1.5.
`COc1ccccc1NC(=O)CSc1n[nH]c(Cc2ccccc2)n1` gave D1 PAM -3.1, D1 ag 5.7, TRHR ag -0.4, D1 antag -18.2, TRHR enhancer -8.8 and LDHA block 2.1.
COc1ccc(NC(=O)C2CCN(S(=O)(=O)c3c(C)noc3/C=C/N(C)C)CC2)cc1 was read as D1 PAM -2.4, D1 ag 0.7, TRHR ag 0.0, D1 antag -34.2*, TRHR enhancer -4.8 and LDHA block -1.7.
Screening CC(=O)c1c(Nc2ccc(Cl)cc2)oc(C)cc1=O returned LDHA block 12.4.
For CCc1ccc(CN2CCc3nc(Nc4ccc5c(c4)OCCO5)ncc3C2)cc1 the results were D1 PAM 0.5, D1 ag 0.8, TRHR ag 1.2, D1 antag -66.0*, TRHR enhancer 4.1 and LDHA block 2.2.
`CCC(=O)NC(=S)Nc1ccc(NC(=O)c2cccc([N+](=O)[O-])c2C)cc1` gave D1 PAM -9.8, D1 ag 6.3, TRHR ag 0.3, D1 antag -39.8*, TRHR enhancer 7.9 and LDHA block -4.6.
For Cc1ccc(-c2cc(-c3ccccc3)c(C#N)c(N)n2)o1 the results were D1 PAM -5.8, D1 ag 0.4, TRHR ag 0.1, D1 antag -1.1, TRHR enhancer 3.8 and LDHA block 1.1.
For CCOCCCN1C(=O)CN(C2CCCCCC2)C(=O)C1c1ccc(OC(C)C)c(OC)c1 (stereo unspecified) the results were D1 PAM -2.1, D1 ag -3.8, TRHR ag -0.8, D1 antag -38.3*, TRHR enhancer -0.7 and LDHA block -0.3.
Screening COC(C(=O)Nc1ccc(S(=O)(=O)Nc2c(C)cccc2C)cc1)c1ccccc1 (stereo unspecified) returned D1 PAM -1.1, D1 ag 35.2*, TRHR ag 1.8, D1 antag 8.4, TRHR enhancer -4.8 and LDHA block -2.2.
For Cc1cccc(N2CCN(C(=S)NC3CCCCC3)CC2)c1C the results were D1 PAM -3.7, D1 ag 5.9, TRHR ag 3.8, D1 antag -33.3*, TRHR enhancer -4.6 and LDHA block -10.6.
CCCNC(=S)Nc1ccc(S(N)(=O)=O)cc1 was read as D1 PAM 7.7, D1 ag 0.4, TRHR ag -0.5, D1 antag 3.8, TRHR enhancer 11.1 and LDHA block -5.0.
COC(=O)c1ccc(COc2ccc3c(C)c(Cc4ccccc4)c(=O)oc3c2)o1 was read as LDHA block 2.8.
`COc1cccc(-n2cnc3c2NC(=O)CC3c2ccsc2)c1` (stereo unspecified) gave LDHA block 75.5.
Cc1c(C)n(CCCN(C)C)c2ncn3nc(-c4ccccn4)nc3c12 was read as LDHA block 10.3.
`CCCCn1c(O)c(N=Nc2ccccc2O)c2ccccc21` gave D1 PAM 2.3, D1 ag 30.1*, TRHR ag 8.6, D1 antag -0.8, TRHR enhancer -5.8 and LDHA block 5.1.
Screening O=C(C1=C[C@@H](c2ccc(Br)cc2)C[C@@H](OCCCCO)O1)N1CCOCC1 returned D1 PAM -5.5, D1 ag -5.0, TRHR ag -0.1, D1 antag -69.8*, TRHR enhancer 3.2 and LDHA block -4.4.
Screening CC(C)CCNC(=O)c1ccc(-c2ccccc2)s1 returned LDHA block 35.2.
CCN(CC)CCCOc1ccc(C)cc1Br was read as D1 PAM -9.2, D1 ag 4.2, TRHR ag 0.1, D1 antag -38.0*, TRHR enhancer -4.6 and LDHA block -16.6.

High-throughput results as filed in PubChem BioAssay.
